Screens as filed in PubChem BioAssay.
Sampled rows, rich in hits. Any-hit rate of the full collection: about 8.5%.
JMJD2E inh = inhibitors of human JMJD2E histone demethylase. B2RXH2. JMJD2E catalytic domain, FDH-coupled NADH fluorescence (FDH is formaldehyde dehydrogenase). Potency, µM (series often up to 57.1 µM), for the others: at the highest dose activity change, negative = inhibition, usual class: inhibitors. 230,000 tested, 1.6% active. AID 2147;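 also: potency is read from the fitted curve at half-maximal effect; 0% = wells with enzyme and -100% = buffer wells without enzyme; nearly all actives have a fitted effect of over 50% in size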
ALDH1A1 block = blocks purified human ALDH1A1 activity. P00352. Purified ALDH1A1, NADH fluorescence, propionaldehyde substrate. Potency, µM (top dose mostly 75.3 µM), inactives show top-dose activity, negative = inhibition, actives largely listed as inhibitors. 220,000 tested, 7.3% active;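 also: potency is read from the fitted curve at half-maximal effect; plate controls were no enzyme wells and a reference inhibitor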
FBPA coupling cs = counter-screen for Giardia aldolase inhibitors: coupling enzyme system | 290,000 tested, 0.67% active | coupling enzyme system counterscreen, AmpLite Red fluorescence | activity change, negative = inhibition, % at 58.2 µM, hits read low | AID 2472; in the data active = activity change below about -30%
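First, compound is pin-transferred into glyceraldehyde-3-phosphate coupling-enzyme reagent at 57.5 uM final and held 10 min at RT. Next, substrate, coupling system and AmpLite Red are added. After 20 min RT, fluorescence (525/598 nm) is read.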
RGS12 GoLoco inh = RGS12 GoLoco-Gai1 interaction inhibition | P63096 | Gai1:RGS12 GoLoco peptide FP, rhodamine, 10 min | Potency, µM (highest dose often 61.6 µM), for inactives: at the top dose activity, negative = inhibition, actives largely listed as inhibitors | 230,000 tested, 0.44% active | AID 880; active = well fitted inhibition curve with a large enough effect, not every such curve was filed as active; inactive = no such curve, though single readings can be large or run the other way; also: potency is read from the fitted curve at half-maximal effect; nearly all actives have a fitted effect of over 30% in size
Target sequence (P63096 whole entry, looked up): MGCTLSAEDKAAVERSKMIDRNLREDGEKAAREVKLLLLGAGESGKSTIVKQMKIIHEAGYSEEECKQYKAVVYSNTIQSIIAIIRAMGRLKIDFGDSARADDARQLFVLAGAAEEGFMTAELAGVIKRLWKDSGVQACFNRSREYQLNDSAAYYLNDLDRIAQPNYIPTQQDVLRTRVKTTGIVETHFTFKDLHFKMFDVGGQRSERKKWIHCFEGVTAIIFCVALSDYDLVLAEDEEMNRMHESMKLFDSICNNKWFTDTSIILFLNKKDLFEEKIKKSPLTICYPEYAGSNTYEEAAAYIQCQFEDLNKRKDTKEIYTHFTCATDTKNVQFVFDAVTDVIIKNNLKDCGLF
NPSR antagonist = blocks cAMP signaling of the human neuropeptide S receptor | CHO-NPSR cells, cAMP TR-FRET, antagonist mode | Q6W5P4 | AID 1461 | Potency, µM (series often up to 38.3 µM), for inactives: at the highest dose activity change, negative = inhibition, most hits filed as inhibitors | 220,000 tested, 1% active; active = well fitted curve in the direction sought with a large enough effect; inconclusive = small, poorly fitted or top-dose-only effect, or another doubt; inactive = no such curve, though single readings can be large; an effect the other way counts as inactive or inconclusive; also: potency is read from the fitted curve at half-maximal effect; nearly all actives have a fitted effect of over 50% in size
Target sequence (Q6W5P4 whole entry, looked up): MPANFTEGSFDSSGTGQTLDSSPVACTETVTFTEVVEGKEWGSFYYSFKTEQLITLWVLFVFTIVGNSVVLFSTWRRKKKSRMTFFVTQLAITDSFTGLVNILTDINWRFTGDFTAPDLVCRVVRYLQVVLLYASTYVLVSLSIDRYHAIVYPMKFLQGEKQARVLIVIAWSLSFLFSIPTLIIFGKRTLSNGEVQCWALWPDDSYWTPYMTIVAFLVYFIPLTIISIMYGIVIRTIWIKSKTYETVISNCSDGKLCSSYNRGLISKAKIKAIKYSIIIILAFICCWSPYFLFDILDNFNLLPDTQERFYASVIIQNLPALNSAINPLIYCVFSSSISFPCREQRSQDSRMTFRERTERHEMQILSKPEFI
Sfp PPTase inh = inhibitors of Bacillus subtilis Sfp phosphopantetheinyl transferase | 310,000 tested, 3.5% active | AID 1490 | Q9F4F7 | Potency, µM, for the others: largest response in the series, negative = inhibition, usual class: inhibitors | Biochemical Sfp PPTase activity, qHTS; active = well fitted curve in the direction sought with a large enough effect; inconclusive = small, poorly fitted or top-dose-only effect, or another doubt; inactive = no such curve, though single readings can be large; an effect the other way counts as inactive or inconclusive;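 also: the enzyme is Sfp with the accession as filed and its product quenches rhodamine fluorescence; potency is read from the fitted curve at half-maximal effect; 0% = enzyme reaction without inhibitor and -100% = no enzyme wells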
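With Hepes-Na pH 7.6 buffer containing 10 mM MgCl2, Sfp (15 nM) modified BHQ-2-YbbR (12.5 uM) using rhodamine-CoA (5 uM). Two reads 30 minutes apart at 525/598 nm yielded each well's rate.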
An asterisk follows results filed as active; ? = inconclusive; . = not tested or not shown; [ ] = dose if it differs, or a comment. Unless noted, calls follow the shape of the dose curve; as a rule, active = well fitted inhibition curve with a large enough effect (not every such curve was filed as active); inconclusive = small, poorly fitted or top-dose-only effect, or another doubt; inactive = no such curve, though single readings can be large or run the other way. Unless noted, % is scaled to controls: 0 for no effect and ±100 for the full control effect.

SMILES | JMJD2E inh | ALDH1A1 block | FBPA coupling cs | RGS12 GoLoco inh | NPSR antagonist | Sfp PPTase inh
CCCC1=[N+](CC)CCn2c(C)ccc21 | -21.1% | 2.0% | 0.3 | 12.6µM* | 0.9%[46.1 µM] | -6.8%
CCC(C)C(NC(=O)OC(C)(C)C)C(=O)NC1COC2CC(n3ccc(=O)[nH]c3=O)OC12 (configuration not stated) | . | . | 2.4 | . | . | 9.8%
C/C(Cn1nnc([N+](=O)[O-])n1)=N\NC(=O)c1ccc(Cl)c(Cl)c1 | 1.5% | 28.2µM* | -43.4* | 9.0% | 8.6%[46.1 µM] | -3.3%
O=C(CCCc1nc(-c2ccc(Cl)cc2)no1)NC1CCCCC1 | . | . | 0.3 | . | . | 17.5%
Cc1ccc(C(=O)CSc2nnc(-c3ccccc3N)n2C)cc1 | 3.3% | 11.2µM* | -0.6 | -20.8% | 2.0%[46.1 µM] | -6.4%
Cc1cc(C)c2[nH]c(=O)c(C(c3nnnn3C(C)(C)C)N(Cc3ccco3)CC3CCCO3)cc2c1 (configuration not stated) | -8.0% | -13.8% | -40.2* | 13.7% | -21.5%[46.1 µM] | ?
Cc1sc2nc(CSCC(=O)Nc3ccccc3C#N)[nH]c(=O)c2c1C | -1.2% | ? | -0.5 | 139.2% | 7.8% | 79.4µM*
COc1ccccc1N1CCN(C(=O)c2ccc3nc[nH]c3c2)CC1 | 0.1% | -4.0% | -2.2 | -16.1% | 17.8% | -0.3%
O=[N+]([O-])c1ccccc1/C=N/N1CCN(c2ccccn2)CC1 | 7.0% | -3.3% | -1.0 | -1.6% | -15.1%[46.1 µM] | 4.6%
Cc1cc(=O)[nH]c(N2CCCC2)n1 | 1.5% | 2.5% | -4.9 | 10.3% | -2.6%[46.1 µM] | 12.7%
O=C(CSc1nc2ccccc2s1)NC(=O)NCc1ccco1 | -0.6% | 31.6µM* | -0.1 | -7.7% | -21.3%[46.1 µM] | -28.9%
Cc1nn(-c2ccc(C(=O)Nc3nnc(C4CC4)s3)cc2)c(C)c1Cl | 0.6% | 9.1% | 3.6 | -0.4% | -0.5%[46.1 µM] | 6.4%
[N-]=[N+]=NC[C@H](Cc1ccccc1)N1CC[C@@H](NC(=O)OCc2ccccc2)CCC1=O | . | . | 1.8 | . | . | 19.6%
COc1ccc(/C=N/NC(=O)c2nc(-c3ccccc3)n(-c3ccccc3)n2)cc1 | ? | ? | 4.5 | 6.8% | -39.9% | -15.4%
O=C(CC1C(=O)NCCN1CC1CCCCC1)NCCCN1CCOCC1 (configuration not stated) | . | . | -9.3 | . | . | 0.5%
CCc1cc2cc3c(cc2nc1SCC(=O)Nc1c[nH]c(=O)[nH]c1=O)OCO3 | . | . | 1.5 | . | . | -1.1%
Cc1ccc([N+](=O)[O-])cc1NC(=S)NC(=O)c1c(Cl)cnn1C | . | . | 0.3 | . | . | 44.7µM*
CC1(C)CC(c2nc(-c3ccc([N+](=O)[O-])cc3)cs2)CCO1 (configuration not stated) | -13.0% | 15.8µM* | 0.0 | 0.5% | -24.4% | ?
CCS(=O)(=O)c1nc(S(=O)(=O)c2ccc(C)cc2)c(N2CC(C)CC(C)C2)s1 (configuration not stated) | . | . | . | . | . | -1.4%
Cc1cc2nc3c(=O)[nH]c(=O)nc-3n(CC(O)C(O)C(O)COP(=O)(O)O)c2cc1C (configuration not stated) | . | -1.3% | -18.9 | 15.8µM* | . | -11.5%
COc1cccc(OCc2nnc(SCC(=O)N3c4ccccc4Sc4ccc(Cl)cc43)o2)c1 | 5.8% | 10µM* | 1.9 | -5.2% | -5.5% | 10.9%
O=c1[nH]c2cc3c(cc2cc1C(c1nnnn1Cc1ccccc1)N1CCCc2ccccc21)OCO3 (configuration not stated) | 8.1% | 15.1% | 0.3 | 4.7% | -29.9% | -5.9%
C1=CC2CC1CC2CN1CCN(Cc2ccccc2)CC1 (configuration not stated) | ? | ? | -6.1 | 1.3% | -4.3%[46.1 µM] | 79.4µM*
Fc1ccc(-c2nn3c(C4COc5ccccc5O4)nnc3s2)cc1 (configuration not stated) | -5.4% | 31.6µM* | 4.2 | -1.3% | -6.9%[46.1 µM] | 39.8µM*
COc1ccccc1CNC(=O)CN(C)S(=O)(=O)c1ccc2c(c1)c(=O)n(C)c(=O)n2C | . | . | . | . | . | 12.7%
SMILES | JMJD2E inh | ALDH1A1 block | FBPA coupling cs | RGS12 GoLoco inh | NPSR antagonist | Sfp PPTase inh
CCN(CC)CCOc1ccc(-c2nc3cc(Cl)ccc3s2)cc1 | . | . | . | . | . | -18.3%
O=C(CSc1nnc(SCc2ccccc2)s1)N/N=C/C=C/c1ccco1 | ? | 14.1µM* | -0.7 | 6.2% | -7.5% | 35.5µM*
CC(=O)N1CCN(C(=O)C(Cc2c[nH]c3ccccc23)NC(=O)c2ccccc2Cl)CC1 (configuration not stated) | . | . | 3.6 | . | . | 13.5%
Cc1ccc(C(C)C)c(OCC#CCN2CCOCC2)c1 | . | . | -3.2 | . | . | ?
COC(=O)c1c(NC(=O)COc2ccc(Cl)cc2)sc2c1CC(C)(C)NC2(C)C | . | . | . | . | . | 56.2µM*
COc1cccc2oc3cc(C#Cc4ccccn4)ccc3c(=O)c12 | . | . | 0.1 | . | . | 39.8µM*
COc1cc2c(cc1OC)CN(c1ccc(F)cc1[N+](=O)[O-])CC2 | . | . | -0.1 | . | . | 25.1µM*
O=C(Cn1ccc([N+](=O)[O-])n1)NCc1cccnc1 | 11.1% | 8.4% | 2.7 | 7.0% | 7.7% | 18.5%
COc1ccc(CC(=O)Nc2ccc(C(C)=O)cc2)cc1 | -9.2% | ? | -2.9 | 17.5% | 5.4% | 50.1µM*
Cc1cc(SCC(=O)c2cc3ccccc3o2)nc2ccccc12 | ? | 28.2µM* | . | 40.6% | -23.7%[46.1 µM] | -19.4%
COc1cc(OC)cc(-c2nnc3n2N=C(c2ccc(OC)cc2OC)CS3)c1 | . | . | -1.5 | . | . | 56.2µM*
COc1ccc(NC(=O)C2CCCN(c3nn4c(=O)cc(C)nc4s3)C2)c(OC)c1 (configuration not stated) | . | . | 0.6 | . | . | 13.4%
O=C(O)C1(C(=O)O)CCC1.[NH2-].[NH2-].[Pt+2] | . | . | 2.1 | . | . | 6.31µM*
CS(=O)(=O)c1ccc2nc(NC(=O)CN3C(=O)C4CC=CCC4C3=O)sc2c1 (configuration not stated) | 6.2% | 12.6µM* | 6.8 | -2.7% | 6.2% | 14.4%
O=C(CSCc1cc(=O)n2ccsc2n1)Nc1ccccc1 | . | . | . | . | . | 2.1%
N#C/C(=C\c1ccc(N2CCOCC2)o1)C(=O)NCC1CCCO1 (configuration not stated) | ? | 0.5% | -2.2 | 13.0% | 24.2% | -1.1%
CS(=O)(=O)O/N=C1\CCCCC1c1ccc([N+](=O)[O-])cc1[N+](=O)[O-] (configuration not stated) | . | . | 1.2 | . | . | -7.8%
CCCCn1c(NC(=O)CC)c(C#N)c2nc3ccccc3nc21 | ? | ? | -1.0 | 31.1% | -0.4%[46.1 µM] | 6.0%
C=CCC(C)(O)c1cccs1 (configuration not stated) | 6.6% | -2.3% | 5.4 | -2.6% | . | 9.0%
COC(=O)[C@@]1(Cc2ccc(F)cc2)[C@H]2c3cc(C(=O)N4CCCC4)n(Cc4ccc(C)c(F)c4F)c3C[C@H]2CN1C(=O)c1ccccc1 | -5.6% | 4.2% | -2.5 | 10.2% | . | -9.8%
NS(=O)(=O)c1cnccc1Nc1ccc(Cl)c(Cl)c1 | -1.9% | -5.6% | 0.6 | -4.0% | 5.5% | 10.5%
CN(NS(C)(=O)=O)c1ncc(C(F)(F)F)cc1Cl | -21.6% | -0.6% | 4.0 | -10.2% | 4.6% | 79.4µM*
